# Reference: PubChem BioAssay (NCI)
# “And” between values parts separate entries of the source, which are not always exact repeats. Identical values can stand only once. The panel holds about 83,000 compounds, 20% with a hit somewhere; the sample as a whole holds those more often.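 Cells were grown in 96-well plates and exposed to the test compound at a single concentration for 48 hours; results are reported as percent growth, with values below 10 considered active.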 A number with no mark means an inactive call. The source made the active and inactive calls.
# Key:
# Assay in all cases: NCI-60 one-dose screen, 48 h (100 = growth as untreated, 0 = no growth, -100 = all killed)
# Conditions in all cases: 10 µM unless noted
# NCI-H23 lung = tested on: NCI-H23 lung
# NCI-H226 lung = tested on: NCI-H226 lung
# NCI-H322M lung = tested on: NCI-H322M lung
# HOP-62 NSCLC = tested on: HOP-62 NSCLC
# NCI-H460 lung = tested on: NCI-H460 lung
# HOP-92 NSCLC = tested on: HOP-92 NSCLC
# NCI-H522 lung = tested on: NCI-H522 lung
# A549/ATCC NSCLC = tested on: A549/ATCC NSCLC
# 786-0 renal = tested on: 786-0 renal
# COLO 205 colon = tested on: COLO 205 colon
# DU-145 prostate = tested on: DU-145 prostate
# K-562 leukemia = tested on: K-562 leukemia
# MALME-3M melanoma = tested on: MALME-3M melanoma
# MDA-MB-231 breast = tested on: MDA-MB-231 breast
# RXF 393 renal = tested on: RXF 393 renal
# SF-268 CNS = tested on: SF-268 CNS
# SF-295 CNS = tested on: SF-295 CNS
# SF-539 CNS = tested on: SF-539 CNS
# UACC-257 melanoma = tested on: UACC-257 melanoma
# M14 melanoma = tested on: M14 melanoma
SMILES,growth (NCI-H23 lung),growth (NCI-H226 lung),growth (NCI-H322M lung),growth (HOP-62 NSCLC),growth (NCI-H460 lung),growth (HOP-92 NSCLC),growth (NCI-H522 lung),growth (A549/ATCC NSCLC),growth (786-0 renal),growth (COLO 205 colon),growth (DU-145 prostate),growth (K-562 leukemia),growth (MALME-3M melanoma),growth (MDA-MB-231 breast),growth (RXF 393 renal),growth (SF-268 CNS),growth (SF-295 CNS),growth (SF-539 CNS),growth (UACC-257 melanoma),growth (M14 melanoma)
CC[C@]12C=CCN3CC[C@]4(C(=C(C(=O)OC)C1)Nc1cc(OC)c([C@@H]5[C@H]6O[C@H]6[C@@]6(CC)CC(C(=O)OC)=C7Nc8cc(O)ccc8[C@@]78CCN5[C@@H]68)cc14)[C@@H]32,-18.8% (active),-58.1% (active),33.6%,32.2%,-68.4% (active),-41.9% (active),-31.2% (active),17.2%,-8% (active),-70.2% (active),23.2%,-3.65% (active),-77.4% (active),-54.2% (active),-34.2% (active),22.3%,-47.2% (active),-38.4% (active),-10.2% (active),-28.4% (active)
CC[C@@]12CC(C(=O)OC)=C3Nc4cc5c(cc4[C@@]34CCN(C[C@H]3O[C@H]31)[C@@H]24)[C@@H]1[C@H](O5)[C@@H](O)[C@@]2(CC)CC(C(=O)OC)=C3Nc4cc(O)ccc4[C@@]34CCN1[C@@H]24,-53.9% (active),-50.9% (active),-43% (active),-54.4% (active),-26.6% (active),-27.3% (active),-44.9% (active),4.31% (active),-89.3% (active),-61.5% (active),7.47% (active),-8.19% (active),-39.6% (active),-70.4% (active),-98.4% (active),10.3%,-63% (active),-53.1% (active),-23.5% (active),-61.4% (active)
Cc1cccc(-c2ccccc2Oc2ccc3nnc(Cl)n3n2)c1,96.8%,103%,99.9%,114%,109%,130%,102%,98.7%,98.8%,127%,111%,103%,94.4%,107%,107%,106%,95.3%,98.8%,99%,97.6%
Cc1[nH]nc2ccc3nc(-c4cn[nH]c4C(F)(F)F)c4c(c3c12)CCCC4,-8.3% (active),-5.98% (active),2.15% (active),5.21% (active),1.29% (active),-18.3% (active),-54% (active),-2.97% (active),-21.2% (active),-18.6% (active),5.72% (active),14.9%,-24% (active),-14.8% (active),-79.6% (active),18%,-12.9% (active),-67.2% (active),17.8%,3.29% (active)
COc1cc(/C=C/C(=O)c2cnn(-c3cc(=O)[nH]c4ccc(Br)cc34)c2C)cc(OC)c1OC,-63.4% (active),-28% (active),4.7% (active),-9.41% (active),-60.4% (active),25.7%,-89.1% (active),8.86% (active),-73% (active),-80.7% (active),-83.4% (active),-0.439% (active),-42.4% (active),-34.3% (active),-76.2% (active),-16.4% (active),-61.8% (active),-78.8% (active),-30.3% (active),-49.8% (active)
CC[C@]12C=CCN3CC[C@]4(C(=C(C(=O)OC)C1)Nc1cc(OC)c([C@@H]5[C@H]6O[C@H]6[C@@]6(CC)CC(C(=O)OC)=C7Nc8cc(OC)ccc8[C@@]78CCN5[C@@H]68)cc14)[C@@H]32,41.8%,72.3%,86.2%,74.1%,29.9%,62.1%,64.8%,70.1%,44.6%,57.7%,70.2%,13.7%,44.4%,52.6%,48.1%,57.3%,53.8%,61.4%,75.2%,60.2%
CN(C)c1nc(NCCNS(=O)(=O)c2ccc(C(=O)/C=C/c3ccc(Cl)cc3)cc2)nc(N2CCOCC2)n1,9.4% (active),74.9%,81.2%,74.8%,50.7%,67.9%,25%,12%,-41.6% (active),21.1%,6.95% (active),-6.36% (active),89.2%,15.7%,-59.3% (active),57.8%,55.5%,-67.5% (active),71.5%,-20.2% (active)
O=Cc1cncc(-c2ccc3ncnc(N4CCc5cc(F)c(Cl)cc54)c3c2)c1,44.6%,10.8%,0.287% (active),51.9%,25.2%,-4.62% (active),59%,21.6%,18%,99.7%,22.5%,35.5%,23.7%,28.2%,-7.23% (active),42.1%,19.2%,25.8%,59.1%,48.6%
COc1ccc2c(c1)c(-c1cc(N)n3nc(-c4c[nH]c5ccccc45)cc3n1)cn2C,-69.9% (active),-33.1% (active),-53.5% (active),-71.5% (active),-69.7% (active),-66.7% (active),-70.4% (active),-88.1% (active),-84.5% (active),-83.9% (active),-46.6% (active),1.75% (active),-89.9% (active),-75.7% (active),-79% (active),-41.1% (active),-76.9% (active),-97.1% (active),-89.6% (active),-71.2% (active)
COc1ccc2ccccc2c1/C=C1\SC(=Nc2ccc(O)cc2)NC1=O,19.3%,-5.11% (active),32.7%,23.8%,11.1%,18.3%,-24% (active),11.5%,17.7%,-22.2% (active),35.2%,7.49% (active),30.1%,15.1%,-1.11% (active),37.9%,10.7%,-21.7% (active),37.8%,6.7% (active)
Cc1cc(C(NC(=O)C2CC3(CC(Nc4cccc5c4C(=O)N(C4CCC(=O)NC4=O)C5=O)C3)C2)c2ccc3c(c2)OC(F)(F)O3)c(O)c2ncccc12 (stereo not given),6.24% (active),-2.38% (active),27.5%,-10.9% (active),1.76% (active),-1.71% (active),2.63% (active),9.67% (active),-12.8% (active),13.2%,17.2%,10.8%,9.46% (active),25.2%,23%,14.4%,8.11% (active),-24.9% (active),-11% (active),-30.4% (active)
CS(=O)(=O)Nc1cccc(-n2c(COc3ccc(OC(F)(F)F)cc3)nc3ccccc32)c1,84.7% and 104%,83.3% and 103%,101% and 121%,96.2% and 97.2%,110%,59.6% and 108%,84.8% and 101%,96.1% and 111%,110% and 103%,100% and 113%,105% and 121%,82.2% and 107%,89.6% and 102%,92.4% and 110%,85.8% and 110%,90% and 113%,92.7% and 100%,81.1% and 105%,106% and 109%,114% and 107%
Cn1cc(-c2cc(N)n3nc(-c4c[nH]c5ccccc45)cc3n2)c2cc(F)ccc21,44.7%,91.4%,65.1%,-22.1% (active),-23.9% (active),31.3%,-61.8% (active),13.7%,-2.12% (active),-47.4% (active),46.2%,3.57% (active),76.8%,-52.2% (active),148%,65.3%,-50.8% (active),-61.9% (active),45.7%,-0.365% (active)
